# In the library only some 6% were active in any assay of this set; here they are far more common.
# DRD3 antagonist: blocks the human D3 dopamine receptor | P35462 | D3R cells, DiscoveRx beta-arrestin luminescence, antagonist mode; active compounds read low | max response, negative = inhibition, % | hit rate 2.5% among 360,000; in the data active = max response below about -50%; inconclusive = no clear call, values can overlap the other calls; note: % is set by controls: 0 for no effect and ±100 for the full control effect
#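 Cells plated overnight at 1500 cells/well, then exposed to library compounds with dopamine controls for 90 minutes at 37 degrees C. DiscoveRx reagent added for 30–60 minutes at room temperature; luminescence read, quantitative HTS format.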
# D1 antag: blocks dopamine activation of the human D1 receptor; P21728; HEK293 TREx D1 cells, calcium flux, dopamine EC80; active compounds read low; activity change, negative = inhibition, % at 10 µM; hit rate 3.2% among 360,000; in the data active = activity change below about -30%; note: % is set by controls: 0 for no effect and ±100 for the full control effect
# Target sequence (P21728 whole entry, looked up): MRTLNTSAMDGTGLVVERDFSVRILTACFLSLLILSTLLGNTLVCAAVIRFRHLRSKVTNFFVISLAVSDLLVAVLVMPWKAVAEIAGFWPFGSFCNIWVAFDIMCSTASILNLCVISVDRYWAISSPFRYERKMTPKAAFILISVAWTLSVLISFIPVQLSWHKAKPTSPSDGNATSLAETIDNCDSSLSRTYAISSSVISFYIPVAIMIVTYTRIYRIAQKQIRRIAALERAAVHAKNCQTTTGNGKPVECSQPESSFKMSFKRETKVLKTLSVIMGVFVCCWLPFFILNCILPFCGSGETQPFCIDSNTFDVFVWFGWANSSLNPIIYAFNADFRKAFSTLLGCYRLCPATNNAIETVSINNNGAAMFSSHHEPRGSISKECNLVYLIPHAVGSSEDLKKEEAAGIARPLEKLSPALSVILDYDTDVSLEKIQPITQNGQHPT
#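 Allosteric or orthosteric antagonism assessed as attenuation of the calcium response to EC80 dopamine, added 180 s after compound, in induced HEK293 Trex D1 cells loaded with no-wash calcium dye.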
# DRD3 agonist: D3 dopamine receptor (human) agonism; P35462; max activation, %; D3R DiscoveRx beta-arrestin cells, luminescence, 90 min; hit rate 0.58% among 410,000; AID 652048; in the data active = max activation above about 30%; note: 0% is about no effect
#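 Agonist-mode cell screen: cells plated at 1500/well and incubated overnight at 37 °C, then exposed to library compounds for 90 min at 37 °C. Detection reagent was added for 30–60 min at room temperature, and luminescence was read.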
# D1 PAM: potentiators of human D1 dopamine receptor; P21728; AID 504651; potentiation, % at 10 µM; HEK293 TREx D1 cells, calcium flux, dopamine EC20 potentiation; hit rate 0.036% among 360,000; in the data active = potentiation above about 30%; note: 0% is about no effect
# D1 agonist: activates the human D1 dopamine receptor; hit rate 1% among 360,000; HEK293 T-REx D1 cells, calcium flux, agonist mode; P21728; activation, % at 2 µM; in the data active = activation above about 30%; note: 0% is about no effect
#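 Tetracycline-induced HEK293 TREx D1 cells, force-coupled to calcium signalling, were dye-loaded with a no-wash calcium kit. Compound was pin-added after a 10 s baseline. Fluorescence was read kinetically at 1 cycle/s for 180 s, with calcium rises flagged as agonism.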
# An asterisk follows results filed as active; ? = inconclusive; / = not tested or not shown.
SMILES,DRD3 antagonist,D1 antag,DRD3 agonist,D1 PAM,D1 agonist
Cc1ccc(CN2Cc3ccc(Br)cc3-n3nncc3C2)cc1,-55*,/,-11,/,/
CCc1nc(SC)ncc1C(=O)Nc1ccc(Cl)cc1C(=O)c1ccccc1,/,17,4,7,2
CC(C)OC(=O)Cc1ccccc1,-9,/,-2,-2,1
CNCCc1ccc(O)c(O)c1,15,/,116*,/,/
O=C(COc1ccccc1F)N1CCN(Cc2cc(=O)n3nc(-c4ccccc4Cl)sc3n2)CC1,/,10,3,0,-2
O=[N+]([O-])c1ccc(CN2CC=C(c3ccccc3)CC2)cc1,-55*,-6,-16,-6,0
C=CCn1c(O)c(C(CC)=NCc2ccc3c(c2)OCO3)c(=O)[nH]c1=O,-9,-16,3,-4,2
CCO/N=C(\CC)C1=C(O)CC(c2c(C)cc(C)cc2C)CC1=O (stereo unspecified),/,/,8,/,/
CCCC(=O)OC(C(Cl)(Cl)Cl)P(=O)(OC)OC (stereo unspecified),/,/,-20,/,/
CCOc1ccc(N2C(=O)/C(=C/c3ccc(C)o3)C(=O)NC2=S)cc1,?,4,-5,-5,4
C/C=C(\CC)C(=O)NC(N)=O,/,/,1,/,/
Cc1ccc2c(c1)[C@@H]1CN(C)CC[C@@H]1N2C(=O)Nc1cccc(C(F)(F)F)c1,-13,-52*,-34,-27,20
Cc1cc(OCC(=O)N2CCN(CCc3ccncc3)CC2)ccc1Cl,/,7,-15,-1,8
O=c1[nH]c(=O)n(Cc2ccc(F)cc2)c(O)c1C=NCCN1CCCCC1,-15,-4,0,1,3
COc1cc2oc(=O)c(CC(=O)N3C[C@H]4C[C@@H](C3)c3cccc(=O)n3C4)c(C)c2cc1Cl,0,/,-19,/,/
COc1c(C)cc(C(=O)C2CCCN(Cc3cccc(C)n3)C2)cc1C (stereo unspecified),14,8,-2,-2,4
CC(C)(C)NC[C@H](O)c1ccc(O)cc1Cl,/,/,5,/,/
CC1(C)OC(c2ccccc2)=C/C(=C/C=C2C(=O)NC(=O)NC2=O)O1,-5,-5,3,-1,52*
CCOC(=O)c1ccc(NC(=O)c2cccn(Cc3ccccc3F)c2=O)cc1,/,-5,10,1,12
COc1ccccc1CN1CCNCC1,-6,/,-5,/,/
COc1cc([C@@H]2c3cc4c(cc3[C@@H](O)[C@H]3COC(=O)[C@H]23)OCO4)cc(OC)c1O,/,/,-10,/,/
CN1c2ccc([N+](=O)[O-])cc2CC2(C(=O)NC(=O)N(c3ccc(Br)cc3)C2=O)C1c1ccccc1 (stereo unspecified),-51*,2,-6,-1,3
CC1(C)CC/C(=C/c2ccc(Cl)cc2)C1(O)Cn1cncn1 (stereo unspecified),/,/,-14,/,/
CCC(=O)O[C@H]1[C@@H](N2CCCCC2)C[C@H]2[C@@H]3CC[C@H]4C[C@H](OC(C)=O)[C@@H](N5CCCCC5)C[C@]4(C)[C@H]3CC[C@@]21C,/,/,-15,/,/
COc1c(C)cc(C(=O)C2CCCN(Cc3cccc(O)c3)C2)cc1C (stereo unspecified),-60*,7,-19,-8,4
SMILES,DRD3 antagonist,D1 antag,DRD3 agonist,D1 PAM,D1 agonist
COC(=O)C1=C(c2cccc(C#N)c2)C[C@@H]2CC[C@H]1N2C(=O)N1CCCCC1,-15,-37*,3,-2,1
CN1CCN(c2ccc([N+](=O)[O-])c3no[n+]([O-])c23)CC1,?,-38*,-41,-6,33*
N#Cc1ccc(NC(=O)CN2C(=O)NC3(CCCCCCC3)C2=O)cc1Cl,-17,-57*,-4,2,2
C1=C(c2c[nH]c3ccccc23)CCN(Cc2ccccc2)C1,-101*,6,-21,-6,6
O=C(CN1C(=O)CN=C(c2ccccc2)c2ccccc21)Nc1cccc(C(F)(F)F)c1,/,-14,7,8,6
CN1CCN(c2ccc(N)cc2Cl)CC1,-60*,-27,-14,-16,6
CCCCCCC(=O)c1c(O)n(-c2ccccc2OC)c(=O)[nH]c1=O,9,-31*,1,-3,1
O=C1NC(=O)N(c2ccc3c(c2)OCO3)C(=O)/C1=C/c1cccs1,-2,18,-3,-2,-1
Cc1ccccc1-n1c(/C=C/c2ccccc2F)nc2ccccc2c1=O,/,0,0,0,1
CCCC1=Nc2cc(C(=O)NCCCN(CC)CC)ccc2Sc2ccccc21,/,11,-18,-3,20
O=c1[nH]c(=O)n(C2CCCCC2)c(O)c1C=Nc1ccc(N2CCOCC2)cc1,14,13,6,-1,6
CCCCn1c(O)c(C(C)=NCCc2c[nH]c3ccccc23)c(=O)[nH]c1=O,-2,10,0,4,4
CC(C)(C)n1nnnc1C(c1ccccc1)N1CCC2(CC1)C(=O)NCN2c1ccccc1 (stereo unspecified),-67*,/,-12,/,/
CCOP(=O)(OCC)C(NC(=O)c1ccccc1)C(Cl)(Cl)Cl (stereo unspecified),-12,-8,6,-4,3
CCC1(c2ccccc2)C(=O)NC(=O)N(C(=O)c2ccccc2)C1=O (stereo unspecified),/,/,3,/,/
CCC(C)(S(=O)(=O)CC)S(=O)(=O)CC,/,/,-2,/,/
COc1ccccc1CC1/C(=N/O)C2CCN1CC2 (stereo unspecified),24,-69*,-3,-15,15
CCCN1CCO[C@@H]2c3cc(O)ccc3OC[C@H]21,28,-22,146*,-5,2
Cc1ccc(-n2c(O)c(/C=C/C=Nc3ccccc3)c(=O)[nH]c2=O)cc1,0,22,5,8,50*
COc1cc2c(cc1OC)-c1c(OC)c(OC)cc3c1[C@H](C2)N(C)CC3,-59*,/,-41,/,/
Nc1ccc(N)cc1,/,/,-7,/,/
Clc1ccc(C2(Cn3cncn3)OCCO2)c(Cl)c1,/,/,-12,/,/
Clc1ccc2c(c1)C(OC1CN3CCC1CC3)c1ccccc1CS2 (stereo unspecified),-28,-50*,-48,-8,35*
O=C(CN1CCCC1=O)Nc1ccccc1,0,-35*,11,-3,1
O=c1c2ccccc2nc(/C=C/c2ccccc2O)n1-c1ccccc1O,/,-22,/,-6,31*
CCN1CCN(Cc2cc(Br)ccc2O)CC1,-73*,2,-5,-4,3
CCNC(=O)NC(=O)C(C)OC(=O)c1c(C)nn(Cc2ccccc2Cl)c1Cl (stereo unspecified),4,-35*,6,-3,5

# Screening data as filed in PubChem.
